According to article PMC5892938, “SARNAclust: Semi-automatic detection of RNA protein binding motifs from immunoprecipitation data”:
The full ranking holds about 11,000 sequences; the median of “log2 fold change” is about 0.00022, and the highest 2% start at about 0.34. The list shows a part of the results.

molecular target: GST-SBP-SLBP (stem-loop binding protein) (Homo sapiens, UniProt Q14493 1-270); assay: targeted RNA Bind-n-Seq; RBNS binding buffer: 25 mM Tris pH 7.5, 150 mM KCl, 3 mM MgCl2, 0.1% Tween, 0.5 mg/mL BSA, 1 mM DTT; 27 nM protein, 750 pM RNA pool; temperature not stated; high values mean tight binding; settings: protein: recombinant; tags: N-terminal GST and SBP (pGEX6P1-SBP); structured_RNA
How it was run: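 Read counts per sequence supply the binding signal, defined as the DEseq fold change on a binary-logarithm scale. These counts came from RNA of a designed, T7-transcribed oligo pool at 750 pM that bound 27 nM of GST-SBP-tagged protein, made in Rosetta(DE3) pLysS E. coli and glutathione-purified, in RBNS binding buffer. The bound RNA was reverse transcribed with a 10-nucleotide barcoded primer, PCR-amplified and sequenced on a MiSeq with 200-cycle paired-end reads, then processed with FLASH and HISAT2 and collapsed by barcode.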

Sequence	binding signal [log2 fold change]
GGUCACGUCUCAAUCAACUCUCUAGAGGGGGGGAAAACCCCUUUGCCCUCACUAUCAACAGCUCGCAGUCAAG	0.386 ± 0.408
GGUCACGUCUCAAUCAACUCAAAAGAGGGGGGGAAAACCCCUUUACCCUCAUCUUCAACAGCUCGCAGUCAAG	0.535 ± 0.407
GGUCACGUCUCAAUCAACUCAAAAGAGGGGGGGAAAACCCCUUUACCCUCAUAUUCAACAGCUCGCAGUCAAG	0.449 ± 0.451
GGUCACGUCUCAAUCAACUCCAAAGAGGGGGGGAAAACCCCUUUACCCUCAUCUUCAACAGCUCGCAGUCAAG	0.443 ± 0.434
GGUCACGUCUCAAUCAACUCUAUUUCCAGGGAAAUCCCUGGCUAACUCAACAGCUCGCAGUCAAG	0.335 ± 0.258
GGUCACGUCUCAAUCAACUCUAUUUCCAGGGAAAUCCCUGGCUUAUUCAACAGCUCGCAGUCAAG	0.488 ± 0.245
GGUCACGUCUCAAUCAACUCAUCUCCCAGGGAAAUCCCUGGCUUAUUCAACAGCUCGCAGUCAAG	0.417 ± 0.302
GGUCACGUCUCAAUCAACUCAUUCCCCAGGGAAAUCCCUGGCUUAUUCAACAGCUCGCAGUCAAG	0.349 ± 0.307
GGUCACGUCUCAAUCAACUCAAUCCCCAGGGAAAUCCCUGGCAUUCUCAACAGCUCGCAGUCAAG	0.318 ± 0.264
GGUCACGUCUCAAUCAACUCCCAAAGGUUUUUUUUAGAGCCACCCAUCAACAGCUCGCAGUCAAG	0.324 ± 0.158
GGUCACGUCUCAAUCAACUCCCAAAGGUUUUUUUAAGAGCCACCCAUCAACAGCUCGCAGUCAAG	0.54 ± 0.157
GGUCACGUCUCAAUCAACUCCCAAAGGUUUUUUUUAGAACCACCCAUCAACAGCUCGCAGUCAAG	0.338 ± 0.169
GGUCACGUCUCAAUCAACUCCCAAAGGCUUUUCUUAGAGCCACCCAUCAACAGCUCGCAGUCAAG	0.496 ± 0.164
GGUCACGUCUCAAUCAACUCCCAAAGGUUUUUCUCAGAACCACCCAUCAACAGCUCGCAGUCAAG	0.402 ± 0.178
GGUCACGUCUCAAUCAACUCUUUCCCAGGAGUUUUCUCCUGUUAUGUCAACAGCUCGCAGUCAAG	0.376 ± 0.182
GGUCACGUCUCAAUCAACUCAUCGUCAGGAGUUUACUCCUGCUAACUCAACAGCUCGCAGUCAAG	0.304 ± 0.246
GGUCACGUCUCAAUCAACUCAUCCUCAGGAGUUUCCUCCUGUUAAGUCAACAGCUCGCAGUCAAG	0.328 ± 0.204
GGUCACGUCUCAAUCAACUCAUCCCCAGGAGUUUACUCCUGUUUAGUCAACAGCUCGCAGUCAAG	0.458 ± 0.228
GGUCACGUCUCAAUCAACUCAAUCCCAGGAGUUUUCUCCUGUAAAGUCAACAGCUCGCAGUCAAG	0.317 ± 0.231
GGUCACGUCUCAAUCAACUCUAUCCCAGGAGUUUACUCCUGUUUUCUCAACAGCUCGCAGUCAAG	0.399 ± 0.223

Sequence	binding signal [log2 fold change]
GGUCACGUCUCAAUCAACUCAAUCCCAGGAGUUUCCUCCUGCUAACUCAACAGCUCGCAGUCAAG	0.303 ± 0.231
GGUCACGUCUCAAUCAACUCUAUCCCAGGAGUUUCCUCCUGCAUACUCAACAGCUCGCAGUCAAG	0.312 ± 0.201
GGUCACGUCUCAAUCAACUCAUUCCCAGGAGUUUACUCCUGCUAACUCAACAGCUCGCAGUCAAG	0.364 ± 0.234
GGUCACGUCUCAAUCAACUCUAGUCCAGGAGUUUUCUCCUGUUAAUUCAACAGCUCGCAGUCAAG	0.331 ± 0.217
GGUCACGUCUCAAUCAACUCAGUCUCAGGAGUUUACUCCUGCUUAUUCAACAGCUCGCAGUCAAG	0.314 ± 0.242
GGUCACGUCUCAAUCAACUCAUCUUCAGGAGUUUACUCCUGCUUAGUCAACAGCUCGCAGUCAAG	0.342 ± 0.198
GGUCACGUCUCAAUCAACUCAUCCUCAGGAGUUUACUCCUGCUUACUCAACAGCUCGCAGUCAAG	0.315 ± 0.216
GGUCACGUCUCAAUCAACUCUUCCUCCAGGGAAACCCCUGGUUAACUCAACAGCUCGCAGUCAAG	0.443 ± 0.293
GGUCACGUCUCAAUCAACUCUUCGUCCAGGGAAACCCCUGGUUUUCUCAACAGCUCGCAGUCAAG	0.36 ± 0.292
GGUCACGUCUCAAUCAACUCUUCGCCCAGGGAAACCCCUGGUAAUCUCAACAGCUCGCAGUCAAG	0.384 ± 0.343
GGUCACGUCUCAAUCAACUCUUCCUCCAGGGAAAACCCUGGUAAACUCAACAGCUCGCAGUCAAG	0.339 ± 0.267
GGUCACGUCUCAAUCAACUCUUCGUCCAGGGAAAACCCUGGUUUUCUCAACAGCUCGCAGUCAAG	0.335 ± 0.277
GGUCACGUCUCAAUCAACUCAAUCUCCAGGGAAACCCCUGGUAAACUCAACAGCUCGCAGUCAAG	0.353 ± 0.274
GGUCACGUCUCAAUCAACUCUUCUUCCAGGGAAACCCCUGGUAAUCUCAACAGCUCGCAGUCAAG	0.352 ± 0.266
GGUCACGUCUCAAUCAACUCUACUUCCAGGGAAAACCCUGGCAAACUCAACAGCUCGCAGUCAAG	0.31 ± 0.258
GGUCACGUCUCAAUCAACUCAGUCCCCAGGGAAAACCCUGGUUUUUUCAACAGCUCGCAGUCAAG	0.518 ± 0.357
GGUCACGUCUCAAUCAACUCAGUCCCCAGGGAAACCCCUGGUAUUUUCAACAGCUCGCAGUCAAG	0.335 ± 0.368
GGUCACGUCUCAAUCAACUCAGUUUCCAGGGAAAUCCCUGGUUUAUUCAACAGCUCGCAGUCAAG	0.33 ± 0.289
GGUCACGUCUCAAUCAACUCUUCUUCCAGGGAAAACCCUGGCAAACUCAACAGCUCGCAGUCAAG	0.378 ± 0.272
GGUCACGUCUCAAUCAACUCAGUCUCCAGGGAAACCCCUGGUUUAUUCAACAGCUCGCAGUCAAG	0.458 ± 0.335
